Screens (PubChem BioAssay)
DNA Pol III inh – qHTS Assay for Inhibitors of DNA Polymerase III Holoenzyme System. hit rate 0.25% among 71,000. Potency, µM (top dose mostly 57.1 µM), inactives show at the highest dose activity change, negative = inhibition. reconstituted DNA polymerase III holoenzyme replication, biochemical
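Reconstituted *E. coli* holoenzyme (0.35 nM Pol III, 1 nM beta, 154 nM SSB, 2 nM primase) was preincubated with compound for 15 min at RT. Synthesis on 1.4 nM ssM13Gori ran 35 min, then was stopped with PicoGreen/EDTA and read as dsDNA fluorescence.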
FLuc inh – qHTS Assay for Inhibitors of Firefly Luciferase | purified firefly luciferase, luminescence, 8 min | hit rate 2.2% among 72,000 | AID 411, 2009 | Potency, µM (series often up to 57.1 µM), without a hit: top-dose activity change, negative = inhibition, usual class: inhibitors | Luciferin 4-monooxygenase (Photinus pyralis), P08659; note: nearly all actives have a fitted effect of over 40% in size
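Titration-based qHTS; buffer 50 mM imidazole pH 7.2, 50 mM KCl, 7 mM MgCl2, 10 uM ATP, 0.01% Tween 20, 0.05% BSA; luciferase/luciferin detector mix added after compound; 8 min, ambient; luminescence.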
15-hLO inh – qHTS Assay for Inhibitors of 15-hLO (15-human lipoxygenase) | Polyunsaturated fatty acid lipoxygenase ALOX15 (Homo sapiens), P16050 | purified 15hLO-1, xylenol orange hydroperoxide absorbance | Potency, µM (doses to about 57.1 µM), for inactives: top-dose activity change, negative = inhibition, most hits filed as inhibitors | hit rate 1.4% among 74,000; note: nearly all actives have a fitted effect of over 55% in size
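Readout: Fe(III)-xylenol orange absorbance, 573-to-405 nm ratio as reaction progress. Enzyme 40 nM purified human 15hLO-1, substrate 50 uM arachidonic acid, 6 min RT after 15 min compound preincubation; Hepes pH 7.5 buffer with Triton X-100.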
Tau filament bind – qHTS Assay for Tau Filament Binding; Microtubule-associated protein tau (Homo sapiens), P10636; recombinant tau filaments, thioflavin S fluorescence, 15 h; filaments grown with octadecylsulfate alongside compound; Potency, µM (series often up to 57.1 µM), without a hit: top-dose activity change, negative = inhibition; hit rate 2% among 71,000;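 note: actives lower thioflavin S fluorescence by blocking filaments or displacing dye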
Target sequence (P10636 whole entry, looked up): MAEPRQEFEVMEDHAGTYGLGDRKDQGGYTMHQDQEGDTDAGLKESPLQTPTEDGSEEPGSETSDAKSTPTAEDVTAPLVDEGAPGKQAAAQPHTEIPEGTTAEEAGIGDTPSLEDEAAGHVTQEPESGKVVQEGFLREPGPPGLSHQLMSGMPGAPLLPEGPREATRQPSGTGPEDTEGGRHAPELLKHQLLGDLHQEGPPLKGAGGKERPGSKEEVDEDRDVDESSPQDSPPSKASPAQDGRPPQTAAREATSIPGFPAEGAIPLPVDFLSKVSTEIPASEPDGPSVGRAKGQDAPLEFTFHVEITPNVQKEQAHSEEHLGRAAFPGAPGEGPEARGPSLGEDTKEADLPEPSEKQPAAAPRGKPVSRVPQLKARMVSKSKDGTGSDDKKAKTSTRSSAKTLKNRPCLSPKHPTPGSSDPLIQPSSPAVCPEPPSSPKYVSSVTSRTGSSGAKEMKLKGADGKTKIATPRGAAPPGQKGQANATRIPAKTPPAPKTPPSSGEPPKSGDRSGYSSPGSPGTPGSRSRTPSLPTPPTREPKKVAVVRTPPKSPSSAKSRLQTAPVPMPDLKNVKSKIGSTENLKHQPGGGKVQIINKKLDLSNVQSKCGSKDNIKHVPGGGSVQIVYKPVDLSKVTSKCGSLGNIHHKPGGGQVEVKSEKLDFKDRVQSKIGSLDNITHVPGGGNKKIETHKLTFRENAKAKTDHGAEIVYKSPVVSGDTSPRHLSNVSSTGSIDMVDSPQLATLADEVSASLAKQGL
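His-tagged recombinant human tau (exons 2, 3, 10; 1 uM final) fibrillized with 30 uM sodium octadecylsulfate, 15 h at 37 C, in pH 7.4 HEPES buffer with 10 uM thioflavine S and 5 mM DTT. Reduced ThS fluorescence (450/510 nm) marks activity.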
ERK AVP block – qHTS Assay for Inhibitors of the ERK Signaling Pathway using a Homogeneous Screening Assay | HEK293-V1b, vasopressin-stimulated pERK AlphaScreen | Potency, µM (series often up to 57.5 µM), without a hit: top-dose activity, negative = inhibition, most hits filed as inhibitors | hit rate 0.99% among 72,000; note: nearly all actives have a fitted effect of over 55% in size
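HEK293 cells stably expressing V1b receptor, seeded overnight in 1% FBS, were treated with compounds for 30 min at 37C, then stimulated 5 min with 25 nM vasopressin; phospho-ERK read by AlphaScreen SureFire after lysis.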
Bst PK mod – Pyruvate Kinase; purified pyruvate kinase, luminescence ATP production; ribose 5-phosphate activator present at AC10; Potency, µM; hit rate 1.2% among 51,000; in the data active = potency below about 11 µM; inconclusive = mostly about 12 µM to 25 µM;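 the screen sought inhibitors and activators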;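 note: scaled between full activation by ribose 5 phosphate and full inhibition by luteolin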
Numbers without * were called inactive; i = inactive; ? = inconclusive; nt = not tested or not shown; [ ] = another dose, or the depositor's remark. An excerpt weighted towards active compounds, which were near 6% of everything screened. Unless noted, calls come from the whole dose curve; as a rule, active = well fitted curve in the direction sought with a large enough effect; inconclusive = small, poorly fitted or top-dose-only effect, or another doubt; inactive = no such curve, though single readings can be large; an effect the other way counts as inactive or inconclusive. Unless noted, % is set by controls: 0 for no effect and ±100 for the full control effect; potency is the fitted concentration of half-maximal effect.

SMILES	DNA Pol III inh	FLuc inh	15-hLO inh	Tau filament bind	ERK AVP block	Bst PK mod
CCOc1cccc(C(=O)Nc2ccc(N3CCN(S(C)(=O)=O)CC3)cc2)c1	-2%	-2%	-2%	-15%	-3%	>57
O=C(Nc1ccc2c(c1)OCO2)c1cnn2cccnc12	-5%	20µM*	-7%	-28%	-23%	i
Cc1ccc(S(=O)(=O)c2c(N)n(/N=C/c3ccco3)c3nc4ccccc4nc23)cc1C	-2%	1%	?	16µM*	-1%	>57
Clc1ccc(-n2ncc3c(NCC4CCCO4)ncnc32)cc1 (configuration not stated)	2%	5µM*	10%	10%	nt	nt
Cn1c(-c2ccc(F)cc2)cnc1NCc1ccccc1	?	-3%	?	-5%	25µM*	>57
O=C(c1cccc(F)c1)N1CCC[C@@]2(CCN(Cc3nccs3)C2)C1	-5%	2%[11.4 µM]	-4%	4%	18%	nt
COCCn1c(=O)c(-c2ccc(Cl)cc2)nc2cnc(Oc3cccc(Cl)c3)nc21	6%	1%[11.4 µM]	-6%	-11%	-16%	nt
CCOC(=O)C1=C(N2CCCCC2)c2cc3c(n2C1=O)CCCC3	0%	-7%	?	16µM*	?	>11
CC(C)(CN)CN	-9%[11.4 µM]	3%[11.4 µM]	5%[11.4 µM]	10%[11.4 µM]	27%[11.5 µM]	nt
COc1ccc(-n2ncc3c(NCc4ccco4)ncnc32)cc1	nt	nt	-17%	nt	nt	nt
O=C1NC(=O)c2cc(Nc3ccccc3)c(Nc3ccccc3)cc21	nt	nt	-13%	nt	32µM*	nt
O=C(C[C@@H](c1ccccc1)N1CCCCC1)c1ccccc1	-5%[11.4 µM]	-21%[11.4 µM]	5%[11.4 µM]	-2%[11.4 µM]	31%[11.5 µM]	nt
CC1CCCC(C)N1C(=O)c1cc(-c2ccc(Cl)c(Cl)c2)on1 (configuration not stated)	13%	-11%	-12%	3%	10%	7.7*
Cc1ccc(-c2noc(-c3ccccc3C(=O)N3CCCC3)n2)cc1	-3%	-24%	-10%	-5%	-7%	nt
COC1=CC(=O)C(O)=C/C1=C\C=C\c1ccccc1	nt	nt	?	nt	-22%	nt
C/C(=C\c1ccccc1)CN1CCN(c2ccccc2)CC1	1%	-6%	16µM*	-20%	0%	nt
CC(C)=CCC/C(C)=C/CO/N=C1/C[C@@H](O)[C@@H](O)[C@@H]2[C@@H]3C(=O)N(Cc4ccc5c(c4)OCO5)C(=O)[C@H]3CC[C@H]12	nt	0%[11.4 µM]	-20%[11.4 µM]	nt	-4%[11.5 µM]	nt
O=C(NCCN1CCN(c2cccc(Cl)c2)CC1)c1cccn2c(=O)c3ccccc3nc12	-4%	-2%	7%	-22%	25%	>57
O=C(CSc1nnc(COc2ccc(Cl)cc2)o1)N1CCN(c2ccccc2)CC1	2%	2%	9%	65%	-21%	nt
O=C1C(=O)N(Cc2ccc(Cl)c(Cl)c2)c2ccccc21	2%	1%	10µM*	32µM*	-27%	nt
COc1ccc([C@@H]2CC(=O)c3c(O)cc(O[C@@H]4O[C@@H](CO[C@@H]5O[C@@H](C)[C@@H](O)[C@@H](O)[C@H]5O)[C@@H](O)[C@@H](O)[C@H]4O)cc3O2)cc1O	-7%	1%[11.4 µM]	nt	152%	nt	nt
C(=C\c1ccccc1)/CN1CCN(c2ncnc3c2oc2ccccc23)CC1	-2%	13µM*	-13%	11%	-30%	i
CC(C)CNC(=O)NC1C(NC(=O)NCC(C)C)N(C)C(=O)N1C (configuration not stated)	-4%	5µM*	2%	1%	-5%	10*
O=C(Nc1ccncc1)C1COc2ccccc2O1 (configuration not stated)	-5%	-2%	8%	2%	-17%	>57
NC(=O)c1ccsc1NC(=O)C1CCCN1S(=O)(=O)c1ccc(Cl)cc1 (configuration not stated)	-3%	-2%	-7%	-15%	-25%	i
COc1ccc(CC(=O)N2CC3(C)CC2CC(C)(C)C3)cc1OC (configuration not stated)	-4%[11.4 µM]	1%	-6%[11.4 µM]	-2%[11.4 µM]	32µM*	nt
COc1cccc(Cn2c(=O)c(-c3cccc(C#N)c3)nc3cnc(Nc4ccccc4)nc32)c1	-8%	-1%[11.4 µM]	5%	30%	20%	nt
CN(C(=O)c1ccncc1)c1nnc(-c2ccccn2)s1	0%	-13%	-9%	9%	-2%	>57
